Reference: PubChem BioAssay (NCI)
About 79,000 compounds went through this panel and 15% of them were active in at least one assay; those are over-represented in the sample as a whole. No stated cut-off is given here; in the data, active means growth inhibition above about 70%; inactive means the rest.

Columns and labels:
[1] = NCI Yeast Anticancer Drug Screen. Data for the rad50 strain (AID 155);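 further: 0% = growth of vehicle-only cultures of the same strain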; settings: S. cerevisiae rad50 strain growth inhibition; at 50.0 µM; active compounds read high
Procedure, shortened: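 Readout: growth inhibition relative to vehicle-treated cultures. Compound exposure was carried out in a genetically defined yeast strain deficient in DNA damage repair.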

[2] = NCI Yeast Anticancer Drug Screen. Data for the mec2-1 strain (AID 157); settings: S. cerevisiae mec2-1 strain, at 50.0 µM, active compounds read high
Procedure, shortened: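 Readout is yeast growth inhibition, normalised to vehicle-treated controls, in the mec2-1 strain exposed to compound.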

[3] = NCI Yeast Anticancer Drug Screen. Data for the sgs1 mgt1 strain (AID 161);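 further: 0% = growth of cultures given vehicle only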; settings: S. cerevisiae sgs1 mgt1 strain, at 50.0 µM, active compounds read high
Procedure, shortened: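 Compounds are added to genetically altered yeast, and growth is compared with cultures given vehicle alone to give percent inhibition.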

[4] = NCI Yeast Anticancer Drug Screen. Data for the cln2 rad14 strain (AID 165);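 further: 0% = growth equal to vehicle treated cultures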; settings: S. cerevisiae cln2 rad14 strain, at 50.0 µM, active compounds read high
Procedure, shortened: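 Relative to vehicle controls, growth inhibition of compound-treated cln2 rad14 yeast was recorded.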

[5] = NCI Yeast Anticancer Drug Screen. Data for the bub3 strain (AID 167); settings: S. cerevisiae bub3 mutant strain, at 50.0 µM, active compounds read high
Procedure, shortened: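 Readout: yeast growth inhibition, expressed relative to vehicle-only wells. The test organism is a mutant strain from a panel with lesions in DNA repair or checkpoint genes.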

[6] = NCI Yeast Anticancer Drug Screen. Data for the mlh1 rad18 strain (AID 175); settings: S. cerevisiae mlh1 rad18 strain growth inhibition; at 50.0 µM; active compounds read high
Procedure, shortened: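 Test agents were incubated with a yeast strain of defined genotype (DNA damage repair defect). Inhibition of growth was derived by comparison with vehicle-exposed cultures.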

Measured: growth inhibition

S=C1N=C(Cl)/C(=C\c2ccccc2)N1
inactive: [1] -4.65% | [2] -23.9% | [3] 3.45% | [4] 24.1% | [5] 11.5% | [6] -14.4%

CN(C)CCC(c1ccccc1)c1ccccc1
inactive: [1] -22.4% | [2] -2.85% | [3] 13.7% | [4] -13.6% | [5] 14.7% | [6] -5.8%

Nc1ccc(CP(=O)(O)O)cc1
inactive: [1] -8.4% | [2] 14.8% | [3] -3.65% | [4] -8.1% | [5] 16.1% | [6] 24.9%

CC(=O)OCC1OC(n2cnc([N+](=O)[O-])c2Br)C(OC(C)=O)C1OC(C)=O (stereo unspecified)
inactive: [1] 15.1% | [2] 15.4% | [3] 18.8% | [4] 25.5% | [5] 6.05% | [6] 21.8%

CC(=O)OCc1cccc(O)c1C(=O)CCC=C(C)C
inactive: [1] -4.4% | [2] -17.1% | [3] 8.15% | [4] -10.9% | [5] -6.7% | [6] -63.5%

COc1cccc(NC(=O)/C(CS(=O)(=O)CCC(C(C)=O)C(C)=O)=N\NC(C)(C)C)c1
inactive: [1] 11.7% | [2] 0.7% | [3] -20.8% | [4] -21.9% | [5] 1.3% | [6] 7.1%

O=C(O)c1cc(O)c(O)c(Cl)c1
inactive: [1] 10.3% | [2] 6.15% | [3] 4.1% | [4] -9% | [5] 6.6% | [6] 5.05%

NNC(=S)NNc1ccccc1
inactive: [1] 12.2% | [2] 42.4% | [3] 56.1% | [4] -2.65% | [5] 20.4% | [6] 42.7%

Nc1ncnc2c1ncn2C(=O)NC12CC3CC(CC(C3)C1)C2
inactive: [1] 9.75% | [2] 14.6% | [3] 8.7% | [4] 18.1% | [5] 8.25% | [6] -8.2%

Cc1ccc(S(=O)(=O)OCCN(CCOS(=O)(=O)c2ccc(C)cc2)c2cccc(Cl)c2)cc1
inactive: [1] 14.1% | [2] 2.35% | [3] 4.65% | [4] 19% | [5] -4.45% | [6] 29.9%

CCCCCCCCCCCC1=C(O)C(=O)C(Br)=C(O)C1=O
inactive: [1] 39.6% | [2] 14.3% | [3] 44.9% | [4] 19.1% | [5] -9.65% | [6] 49.9%

O=C1C2C3C=C4c5ccccc5N(c5ccccc5)C4([C@@H]2C(=O)N1c1ccc(F)cc1)[C@H]1C(=O)N(c2ccc(F)cc2)C(=O)[C@@H]31 (stereo partly specified)
inactive: [1] 35% | [2] 23.6% | [3] 11.5% | [4] 40.1% | [5] 21.4% | [6] 34.9%

CCCCCCCCN(CCCCCCCC)CC(O)c1cc(-c2ccccc2)nc2c(-c3ccccc3)cccc12 (stereo unspecified)
inactive: [1] 46.8% | [2] 32.5% | [3] 49.2% | [4] 51.1% | [5] 26.1% | [6] 48.5%

c1ccc(CSc2ccc3ccccc3c2)cc1
inactive: [1] -4.3% | [2] -20.1% | [3] -13.5% | [4] -51.8% | [5] -4.1% | [6] -29.9%

O=C(Cc1ccccc1)NN1C(=O)/C(=C\c2ccc(O)cc2)SC1=Nc1ccccc1
inactive: [1] 5.5% | [2] -1.05% | [3] 28.9% | [4] 4.4% | [5] -9.75% | [6] 19.9%

CC(C)C(=O)Nc1nc(OCCc2ccc([N+](=O)[O-])cc2)c2ncn(C3CC(O)C(CO)O3)c2n1 (stereo unspecified)
inactive: [1] 3.5% | [2] -0.2% | [3] 5.8% | [4] 8.5% | [5] -0.75% | [6] -11.8%

CC[n+]1c([S-])nn(C)c1-c1cnccn1
inactive: [1] -2.8% | [2] -4.9% | [3] -9.05% | [4] -13.9% | [5] 24% | [6] -12.5%

COc1ccc(N2C(=O)C(=O)N(C)C2=O)c2ccccc12
inactive: [1] -15.1% | [2] -26.7% | [3] -2% | [4] 6.1% | [5] 2.85% | [6] -7.95%

CC(C)(C)c1ccccc1OC(=O)Nc1ccc(F)cc1
inactive: [1] 3.65% | [2] 7.1% | [3] 7.4% | [4] -14.2% | [5] 19.1% | [6] -3.7%

Cc1ccc([Si](C)(C)c2ccccc2)cc1
inactive: [1] -2.4% | [2] 13.6% | [3] -2.65% | [4] 7.7% | [5] 9.7% | [6] 4.9%

CC(C#N)Nc1ccc(Oc2ccc(C(C)(C)c3ccc(Oc4ccc(NC(C)C#N)cc4)cc3)cc2)cc1 (stereo unspecified)
inactive: [1] 6.25% | [2] -2.6% | [3] -8.3% | [4] 7.1% | [5] -23.6% | [6] -40.1%

C=C(C)c1ccc(F)cc1
inactive: [1] 3.9% | [2] -7.5% | [3] -1.65% | [4] 4.2% | [5] -2.05% | [6] 0.55%

Cc1cc(N(CCC#N)CCC#N)ccc1/C=C1N=C(/C=C/c2ccccc2)OC(=O)N\1
inactive: [1] 14.7% | [2] -5% | [3] 4.7% | [4] -10.1% | [5] 1.15% | [6] -13.7%

COCC(O)CC#N (stereo unspecified)
inactive: [1] 14.1% | [2] 4% | [3] -3.65% | [4] 7.65% | [5] 9.65% | [6] 3.9%

Brc1ccccc1-c1nnc(-c2cccc3ccccc23)o1
inactive: [1] -20.9% | [2] -59.9% | [3] -15.3% | [4] -10.8% | [5] -26.6% | [6] -23.2%

Cc1cccc(NC(=O)COc2c(C)cc(Cl)cc2Cl)c1
inactive: [1] 23.8% | [2] 15.5% | [3] 38.2% | [4] 0.45% | [5] 38% | [6] 14.8%

O=[N+]([O-])c1ccc(C=NCCO)cc1
inactive: [1] 8.75% | [2] 8.55% | [3] 3.7% | [4] -1% | [5] 9.2% | [6] -5.4%

COc1cc(OC(=O)/C=C2/CCC(=O)O2)c2c(c1)OC1OC(=O)CC21 (stereo unspecified)
inactive: [1] 13.6% | [2] -4.95% | [3] 13.8% | [4] -3.4% | [5] -1.9% | [6] 15.8%

COc1ccc(/C=C2/C(=O)N=C(NC(C)=O)N2C)cc1OC
inactive: [1] -13.8% | [2] -14.2% | [3] -13.7% | [4] -2.1% | [5] 4.7% | [6] 4.55%

CCCCN(CCCC)CC(O)c1cc(-c2c(Cl)cccc2Cl)nc2c(Cl)cc(Cl)cc12 (stereo unspecified)
inactive: [1] 53.3% | [2] 55.3% | [3] 55% | [4] 13.8% | [5] 20.8% | [6] 64.1%

COc1ccc(NCC(=O)Nn2c(-c3ccccc3)nc3ccccc3c2=O)cc1
inactive: [1] -37% | [2] -48.2% | [3] 4% | [4] 0.4% | [5] 4.15% | [6] -18.4%

CCOC(=O)C(NC(=O)c1ccccc1)(Nc1ccc(S(=O)(=O)Nc2ncccn2)cc1)C(F)(F)F (stereo unspecified)
inactive: [1] 1.1% | [2] -17.4% | [3] -16.8% | [4] -4.55% | [5] -12.7% | [6] 16.9%

CN/C=C(/c1ccc(OC)cc1)C(O)c1ccc(OC)c(OC)c1 (stereo unspecified)
inactive: [1] -17.9% | [2] -16.2% | [3] -38% | [4] 2.75% | [5] -10.8% | [6] -20.4%

O=C(NCCCCC(Br)C(=O)O)c1ccccc1 (stereo unspecified)
inactive: [1] -30% | [2] -5.5% | [3] -33.4% | [4] -53.2% | [5] -1.55% | [6] -34.9%

CCCCC(=O)c1ccc2ccccc2c1O
inactive: [1] 6.9% | [2] -6.35% | [3] 3.9% | [4] -18% | [5] -6.3% | [6] 6.8%

C=C(C)CNCC(=C)C
inactive: [1] 35.3% | [2] 14.1% | [3] -8.25% | [4] -16.8% | [5] 17.9% | [6] 21.6%

CC(C)CC(NC(=O)CN1C(=O)c2ccccc2C1=O)C(=O)O (stereo unspecified)
inactive: [1] -10.3% | [2] -41.6% | [3] 7.4% | [4] 3.2% | [5] -17% | [6] -24.1%

O=C1NCCN1CCCl
inactive: [1] 0.7% | [2] -1.25% | [3] -5.15% | [4] 1.5% | [5] 1.65% | [6] 6.25%

CC(C)CC(NC(=O)C(COC(C)(C)C)NC(=O)C(CSC(c1ccccc1)(c1ccccc1)c1ccccc1)NC(=O)OC(C)(C)C)C(=O)OC(C)(C)C (stereo unspecified)
inactive: [1] -16.1% | [2] 11.9% | [3] -1.75% | [4] -16.6% | [5] -13.9% | [6] 8.05%

CCCCCCCCCCCCCCCC(=O)Nc1ccc(C(=O)C[n+]2ccc3c(NC(=O)CCC(=O)OC)cccc3c2)cc1
inactive: [1] 3.4% | [2] -12.2% | [3] 3% | [4] -0.95% | [5] 8.55% | [6] -10.6%

CCCCCCCCCCCCCCCCO
inactive: [1] -14.4% | [2] -14.2% | [3] -13.6% | [4] -16.3% | [5] -15.2% | [6] -12.4%
